# Laboratory results published in PubChem BioAssay (Tox21).
# Records with an inconclusive call do not appear. Where a call stands in place of a potency, no number is given. Values without a mark were called inactive. Activity calls are given as the source filed them. The call rests on the fitted dose curve; in most records, active means well fitted curve in the direction sought with a large enough effect in the repeat runs; inconclusive means weak or mixed curves; inactive means no such curve, though single readings can be large; an effect the other way counts as inactive or inconclusive.
# Columns and labels:
# [1] = qHTS RealTime-Glo MT Cell Viability Assay in HEK293 cells - 16 hour (AID 1224872); further: nearly all actives have a fitted effect of over 50% in size; further: potency means the concentration at half of the fitted maximal effect; on activity change, negative = cytotoxicity: top concentration of the series differs between compounds
# In short: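 Tox21 10K qHTS, HEK293, 600 cells/well, RealTime-Glo reagent co-dispensed with cells; 5 h preincubation, compound by pintool, 37 C, luminescence at 0–40 h.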
# [2] = qHTS RealTime-Glo MT Cell Viability Assay in HepG2 cells - 8 hour (AID 1224873); further: nearly all actives have a fitted effect of over 55% in size
# In short: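 HepG2 cells (600/well) mixed with RealTime-Glo MT reagent, settled 5 h at 37 C/5% CO2 before compound addition. Nonlytic NanoLuc luminescence from viable-cell prosubstrate reduction read repeatedly during 40 h treatment at 37 C.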
# [3] = qHTS RealTime-Glo MT Cell Viability Assay in HEK293 cells - 40 hour (AID 1224874); settings: RealTime-Glo luminescence; max response: active compounds read low; further: nearly all actives have a fitted effect of over 50% in size; further: potency means the concentration at half of the fitted maximal effect
# In short: (§1)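 Viable HEK293 cells reduce a cell-permeant prosubstrate; the product diffuses out and is consumed by NanoLuc in the medium to give light. Compounds went in after a 5 h incubation and plates were read over the treatment course.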
# [4] = A CellTox Green Cytotoxicity Assay to monitor cytotoxicity in HEK293 cells - 24 hour (AID 1224875); further: nearly all actives have a fitted effect of over 45% in size; further: potency means the concentration at half of the fitted maximal effect; on activity change: series mostly up to about 77 µM
# In short: (§2)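 Fluorescence intensity, read at 0, 8, 16, 24, 32 and 40 h of compound treatment, reflected dye binding to DNA of dead HEK293 cells; compounds (23 nL, DMSO) were added 5 h after plating cells with reagent.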
# [5] = A CellTox Green Cytotoxicity Assay to monitor cytotoxicity in HepG2 cells - 16 hour (AID 1224876); further: nearly all actives have a fitted effect of over 45% in size; further: potency means the concentration at half of the fitted maximal effect
# In short: (§3)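 Using 1536-well format, dye-containing HepG2 suspension was seeded, allowed 5 h at 37 C/5% CO2, dosed by pintool with compounds, positive and negative controls, and imaged for fluorescence across 40 h.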
# [6] = qHTS RealTime-Glo MT Cell Viability Assay in HepG2 cells - 32 hour (AID 1224877); further: nearly all actives have a fitted effect of over 55% in size; further: potency means the concentration at half of the fitted maximal effect
# In short: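 Cells + NanoLuc/prosubstrate dispensed (600 cells/well) → 5 h at 37 C/5% CO2 → compounds in DMSO transferred → 40 h incubation at 37 C, luminescence read at 0, 8, 16, 24, 32, 40 h.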
# [7] = A CellTox Green Cytotoxicity Assay to monitor cytotoxicity in HepG2 cells - 24 hour (AID 1224878); further: nearly all actives have a fitted effect of over 45% in size; further: potency means the concentration at half of the fitted maximal effect
# In short: as §3
# [8] = A CellTox Green Cytotoxicity Assay to monitor cytotoxicity in HepG2 cells - 40 hour (AID 1224879); further: nearly all actives have a fitted effect of over 40% in size; further: potency means the concentration at half of the fitted maximal effect
# In short: as §3
# [9] = qHTS RealTime-Glo MT Cell Viability Assay in HEK293 cells - 0 hour (AID 1224880); further: top concentration of the series differs between compounds; nearly all actives have a fitted effect of over 45% in size
# In short: as §1
# [10] = A CellTox Green Cytotoxicity Assay to monitor cytotoxicity in HEK293 cells - 32 hour (AID 1224881); further: nearly all actives have a fitted effect of over 40% in size; further: potency means the concentration at half of the fitted maximal effect
# In short: as §2
Structure (SMILES),Potency [1],outcome [2],max response [3] [%],Potency [4],Potency [5],Potency [6],Potency [7],Potency [8],outcome [9],Potency [10],Potency [3],"activity change, negative = cytotoxicity [1]","viability change, negative = cytotoxic [2]",activity change [4],cytotoxicity increase [5],"activity change, negative = cytotoxic [6]",cytotoxicity [7],"activity change, negative = cytotoxicity [9]",cytotoxicity increase [10]
CCOc1ccc2nc(N)sc2c1,inactive,inactive,-4.71,inactive,inactive,inactive,inactive,inactive,inactive,inactive,–,–,–,–,–,–,–,–,–
COC(=O)C(C)O (stereo unspecified),inactive,inactive,3.12,inactive,inactive,inactive,inactive,inactive,inactive,inactive,–,–,–,–,–,–,–,–,–
COc1cc(N)c(Cl)cc1C(=O)NC1CCN(Cc2ccccc2)CC1,19 µM (active),inactive,–,inactive,inactive,inactive,inactive,inactive,inactive,inactive,19 µM (active),–,–,–,–,–,–,–,–
CC(C)OC(C)C,inactive,inactive,20.1,inactive,inactive,inactive,inactive,inactive,inactive,inactive,–,–,–,–,–,–,–,–,–
CN1[C@@H]2CC[C@H]1CC(OC(=O)c1c[nH]c3ccccc13)C2 (stereo partly specified),inactive,inactive,4.75,inactive,inactive,inactive,inactive,inactive,inactive,inactive,–,–,–,–,–,–,–,–,–
CCCCCCCCCC#N,inactive,inactive,0.388,inactive,inactive,inactive,inactive,inactive,inactive,inactive,–,–,–,–,–,–,–,–,–
Cc1ccc(C=O)s1,inactive,inactive,5.96,43.6 µM (active),27.5 µM (active),inactive,38.9 µM (active),27.5 µM (active),inactive,43.6 µM (active),–,–,–,–,–,–,–,–,–
COC(C)CCO (stereo unspecified),inactive,inactive,6.13,inactive,inactive,inactive,inactive,inactive,inactive,inactive,–,–,–,–,–,–,–,–,–
CCN(CC)CC1CCCCN1CC(=O)N1c2ccccc2C(=O)Nc2cccnc21 (stereo unspecified),inactive,inactive,0.471,inactive,inactive,inactive,inactive,inactive,inactive,inactive,–,–,–,–,–,–,–,–,–
C=CC(C)(O)CC/C=C(\C)CCC=C(C)C (stereo unspecified),inactive,inactive,-1.81,54.9 µM (active),17.4 µM (active),inactive,21.9 µM (active),21.9 µM (active),inactive,49 µM (active),–,–,–,–,–,–,–,–,–
O=c1oc2c(O)c(O)cc3c(=O)oc4c(O)c(O)cc1c4c23,–,–,-22.4,–,–,–,–,–,–,–,–,-3.75% [at 15.8 µM],0.835% [at 15.8 µM],"21.9% [at 15.8 µM, active compounds read high]",1.02% [at 15.8 µM],-12.3% [at 15.8 µM],4.4% [at 15.8 µM],-5.71% [at 15.8 µM],18.3% [at 15.8 µM]
Cc1ncc(CO)c(CN)c1O,inactive,inactive,4.15,inactive,inactive,inactive,inactive,inactive,inactive,inactive,–,–,–,–,–,–,–,–,–
CC(=O)N(CC(O)CN(C(C)=O)c1c(I)c(C(=O)NCC(O)CO)c(I)c(C(=O)NCC(O)CO)c1I)c1c(I)c(C(=O)NCC(O)CO)c(I)c(C(=O)NCC(O)CO)c1I (stereo unspecified),inactive,inactive,0.602,inactive,inactive,inactive,inactive,inactive,inactive,inactive,–,–,–,–,–,–,–,–,–
O=[N+]([O-])c1nccn1CO[C@@H](CO)[C@H](O)CO,inactive,inactive,-3.33,inactive,inactive,inactive,inactive,inactive,inactive,inactive,–,–,–,–,–,–,–,–,–
C1CCOC1,inactive,inactive,0.369,inactive,inactive,inactive,inactive,inactive,inactive,inactive,–,–,–,–,–,–,–,–,–
CCCC1CCC(=O)O1 (stereo unspecified),inactive,inactive,4.54,inactive,inactive,inactive,inactive,inactive,inactive,inactive,–,–,–,–,–,–,–,–,–
CCCCCCCOC(=O)CCC,inactive,inactive,4.56,inactive,inactive,inactive,inactive,inactive,inactive,inactive,–,–,–,–,–,–,–,–,–
O=C1C=CC(=O)O1,inactive,inactive,12.6,inactive,inactive,inactive,inactive,inactive,inactive,inactive,–,–,–,–,–,–,–,–,–
CCOc1ccc(NC(N)=O)cc1,inactive,inactive,4.66,inactive,inactive,inactive,inactive,inactive,inactive,inactive,–,–,–,–,–,–,–,–,–
O=c1[nH]cnc2c1ncn2[C@@H]1O[C@H](CO)[C@@H](O)[C@H]1O,inactive,inactive,1.22,inactive,inactive,inactive,inactive,inactive,inactive,inactive,–,–,–,–,–,–,–,–,–
CS(=O)(=O)c1ccc([C@@H](O)[C@@H](CF)NC(=O)C(Cl)Cl)cc1,inactive,inactive,11.3,inactive,inactive,inactive,inactive,inactive,inactive,inactive,–,–,–,–,–,–,–,–,–
CCC/C=C/CO,inactive,inactive,0.426,inactive,inactive,inactive,inactive,inactive,inactive,inactive,–,–,–,–,–,–,–,–,–
COC(=O)/C=C(/C)N,inactive,inactive,5.09,inactive,inactive,inactive,inactive,inactive,inactive,inactive,–,–,–,–,–,–,–,–,–

Structure (SMILES),Potency [1],outcome [2],max response [3] [%],Potency [4],Potency [5],Potency [6],Potency [7],Potency [8],outcome [9],Potency [10],Potency [3],"activity change, negative = cytotoxicity [1]","viability change, negative = cytotoxic [2]",activity change [4],cytotoxicity increase [5],"activity change, negative = cytotoxic [6]",cytotoxicity [7],"activity change, negative = cytotoxicity [9]",cytotoxicity increase [10]
Cc1cn([C@@H]2O[C@H](CO)[C@@H](O)[C@@H]2F)c(=O)[nH]c1=O,inactive,inactive,-1.92,inactive,inactive,inactive,inactive,inactive,inactive,inactive,–,–,–,–,–,–,–,–,–
CCOC(=O)[C@H](CCc1ccccc1)N[C@@H](C)C(=O)N1Cc2cc(OC)c(OC)cc2C[C@H]1C(=O)O,inactive,inactive,3.96,inactive,inactive,inactive,inactive,inactive,inactive,inactive,–,–,–,–,–,–,–,–,–
CC(C)O,inactive,inactive,-1.12,inactive,inactive,inactive,inactive,inactive,inactive,inactive,–,–,–,–,–,–,–,–,–
Nc1ccc2ccccc2c1S(=O)(=O)O,inactive,inactive,-4.03,inactive,inactive,inactive,inactive,inactive,inactive,inactive,–,–,–,–,–,–,–,–,–
Cc1nnc(SCC2=C(C(=O)O)N3C(=O)[C@@H](NC(=O)Cn4cnnn4)[C@H]3SC2)s1,inactive,inactive,6.83,inactive,inactive,inactive,inactive,inactive,inactive,inactive,–,–,–,–,–,–,–,–,–
CC(C)C(=O)OCC(C)(C)C(O)C(C)C (stereo unspecified),inactive,inactive,8.54,inactive,inactive,inactive,inactive,inactive,inactive,inactive,–,–,–,–,–,–,–,–,–
CC(=O)OC(C)OC(C)=O,inactive,inactive,0.965,inactive,inactive,inactive,inactive,inactive,inactive,inactive,–,–,–,–,–,–,–,–,–
CN(C)CC[C@@H](c1ccc(Cl)cc1)c1ccccn1,inactive,inactive,-0.584,inactive,inactive,inactive,inactive,inactive,inactive,inactive,–,–,–,–,–,–,–,–,–
OCCN(CCO)c1ccccc1,inactive,inactive,1.89,inactive,inactive,inactive,inactive,inactive,inactive,inactive,–,–,–,–,–,–,–,–,–
O=C(O[C@@H](C(=O)O)[C@@H](OC(=O)c1ccccc1)C(=O)O)c1ccccc1,inactive,inactive,–,inactive,inactive,inactive,inactive,inactive,inactive,inactive,–,–,–,–,–,–,–,–,–
C1CSCCS1,inactive,inactive,-4.02,–,inactive,inactive,inactive,inactive,inactive,inactive,–,–,–,–,–,–,–,–,–
ICCc1ccccc1,inactive,inactive,22.5,–,inactive,12.1 µM (active),inactive,inactive,inactive,–,–,–,–,–,–,–,–,–,–
O=C(O)c1cccc(Cl)c1Cl,inactive,inactive,–,inactive,inactive,inactive,inactive,inactive,inactive,inactive,–,–,–,–,–,–,–,–,–
OC[C@H]1O[C@@H](O[C@H]2[C@H](O)[C@@H](O)[C@H](O)O[C@@H]2CO)[C@H](O)[C@@H](O)[C@H]1O,inactive,inactive,0.3,–,inactive,inactive,inactive,inactive,inactive,inactive,–,–,–,–,–,–,–,–,–
Nc1cccc(S(=O)(=O)O)c1,inactive,inactive,3,–,inactive,inactive,inactive,inactive,inactive,inactive,–,–,–,–,–,–,–,–,–
CCCCCCCCCC/C=C/C#N,inactive,inactive,4.49,–,inactive,inactive,inactive,inactive,inactive,inactive,–,–,–,–,–,–,–,–,–
COc1cc(C)ccc1C(C)C,inactive,inactive,–,inactive,inactive,inactive,inactive,inactive,inactive,inactive,–,–,–,–,–,–,–,–,–
Clc1cccc(-c2cc(Cl)cc(Cl)c2)c1,inactive,inactive,-9.77,–,inactive,inactive,–,–,inactive,42.1 µM (active),–,–,–,–,–,–,–,–,–
NCCCN1CCN(CCCN)CC1,inactive,inactive,6.33,inactive,inactive,inactive,–,–,inactive,inactive,–,–,–,–,–,–,–,–,–
CCCCCCCCCCCCOCCOS(=O)(=O)O,inactive,inactive,–,24.5 µM (active),49 µM (active),inactive,49 µM (active),54.9 µM (active),inactive,24.5 µM (active),–,–,–,–,–,–,–,–,–
CC(=O)N[C@@H](CC(C)C)C(=O)O,inactive,inactive,–,inactive,inactive,inactive,inactive,inactive,inactive,inactive,–,–,–,–,–,–,–,–,–
CC(C)S,inactive,inactive,–,inactive,inactive,inactive,inactive,inactive,inactive,inactive,–,–,–,–,–,–,–,–,–
O=Cc1ccc(F)c(Br)c1,inactive,inactive,3.83,–,inactive,inactive,inactive,inactive,inactive,inactive,–,–,–,–,–,–,–,–,–
